# Experimental data as given in PubChem BioAssay.
# Values joined by “and” are separate entries in the source; they are usually repeats but may differ in a detail not shown here. Equal values may be shown once. Active and inactive are the calls of the source.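 How the source made its calls, unless noted: active means thallium flux through the channel raised or lowered by more than 3 SD from vehicle-only wells, actives on both sides; inactive means the rest.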
# How the values were obtained:
# [1] = liver-stage malaria parasite growth inhibition, primary screen, cell-based, HepG2, luciferase luminescence, HepG2 viability (AID 624349; in the data active means parasite load remaining mostly below about 12%, no sharp cut-off; inactive means mostly above about 10%;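 further: 100% = mean of DMSO negative control wells on the same plate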); details: P. berghei liver stage in HepG2, luciferase luminescence, concentration not given here; parasite load remaining: stronger effect = lower value; viability: measured here: HepG2 viability without parasites
# [2] = modulation of C. elegans fzo-1 (AID 1259413; call rule not given here;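 further: fzo-1 mutant C. elegans worms in liquid wells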); details: C. elegans fzo-1 modulator screen, mean read-out; stronger effect = higher value
# [3] = sensitizers of A549 cells to miR-34 induction, primary screen, imaging, A549 dox-inducible miR-34, nuclei and caspase counts (AID 1347080;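 active means compounds whose cell count with miR-34 switched on is under 0.7 times the count with it off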); details: A549 miR-34 inducible, Hoechst nuclei count, 48 h
# [4] = survival rescue of mitochondrial mutant cells in low glucose, primary screen, MELAS cybrids, Rieske KO mouse fibroblasts, CellTiter-Glo (AID 1508586;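 active means mean z-score across replicates of 1.96 or higher in either the MELAS or the Rieske mutant cell line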;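 further: z relative to plate mean and SD of compound and empty wells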)
# [5] = test system: F380Y; experiment: modulators of BK channel variants, profiling panel, selectivity assay, cell-based, U2OS BacMam, thallium flux, beta subunits (AID 1259406); details: at 30 µM;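 further: initial slope of Thallos dye fluorescence rise after thallium is added; log ratio against the mean of 0.3% DMSO vehicle wells on the same plate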
# [6] = test system: F380Y/beta1; experiment: as above; details: at 30 µM
# [7] = test system: F380Y/beta2Delta; experiment: as above; details: at 30 µM
# [8] = test system: F380Y/beta4; experiment: as above; details: at 30 µM
# [9] = target: Calcium-activated potassium channel subunit alpha-1 (Homo sapiens) + Leucine-rich repeat-containing protein 26 (Homo sapiens) (UniProt Q12791+Q2I0M4); experiment: as above; details: F380Y/Slo1WT/gamma1, at 30 µM
# Calcium-activated potassium channel subunit alpha-1 (Homo sapiens) + Leucine-rich repeat-containing protein 26 (Homo sapiens), sequence (Q2I0M4 whole entry, looked up, one chain of several): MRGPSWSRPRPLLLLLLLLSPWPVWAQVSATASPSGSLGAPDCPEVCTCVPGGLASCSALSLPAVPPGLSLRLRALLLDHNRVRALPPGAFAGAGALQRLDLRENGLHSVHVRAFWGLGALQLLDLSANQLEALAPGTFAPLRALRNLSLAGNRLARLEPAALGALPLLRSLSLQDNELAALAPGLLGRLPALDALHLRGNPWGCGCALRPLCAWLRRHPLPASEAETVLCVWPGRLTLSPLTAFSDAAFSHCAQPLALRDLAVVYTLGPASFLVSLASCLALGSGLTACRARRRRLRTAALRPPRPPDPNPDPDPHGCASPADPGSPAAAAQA
# [10] = test system: R275C; experiment: as above; details: at 30 µM
# [11] = test system: R275C/beta1; experiment: as above; details: at 30 µM
# [12] = test system: R275C/beta2Delta; experiment: as above; details: at 30 µM
# [13] = test system: R275C/beta4; experiment: as above; details: at 30 µM
# [14] = test system: R275C/Slo1WT/beta2; experiment: as above; details: at 30 µM
# [15] = Cy5 fluorescence interference with SSB-bound oligo, artefact control for HCV NS3 helicase inhibitor project, biochemical, NIH Clinical Collection, E. coli SSB (AID 743268; call rule not given here)
# [16] = test system: Hepatitis C virus NS3 helicase; experiment: HCV NS3 helicase inhibitors, primary screen, biochemical, fluorescence polarization, NIH Clinical Collection (AID 743270; call rule not given here); details: NS3 helicase binding to Cy5-dT15 DNA, stronger effect = higher value, concentration not given here
# [17] = target: Single-stranded DNA-binding protein (Escherichia coli (strain K12)) (UniProt P0AGE0); experiment: E. coli SSB displacement from DNA, counter-screen for HCV NS3 helicase inhibitor project, biochemical, fluorescence polarization, NIH Clinical Collection (AID 743271; in the data active means inhibition above about 28%); details: stronger effect = higher value, concentration not given here
# [18] = fluorescence interference in NS3h assay format, artefact control for HCV NS3 helicase inhibitor project, biochemical, NIH Clinical Collection (AID 743272; call rule not given here;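 further: HCV NS3 helicase with a Cy5 labelled single stranded DNA probe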); details: fluorescence interference counterscreen, stronger effect = lower value
# [19] = stronger effect = lower value, cell number ratio, induced over uninduced
# [20] = measured here: relative caspase fold change +Dox/-Dox
# [21] = measured here: total cells with miR-34 induction, stronger effect = lower value
# [22] = measured here: total cells without miR-34 induction
# [23] = MELAS cybrid survival, CellTiter-Glo 48 h, stronger effect = higher value
# [24] = Rieske KO mouse fibroblast survival, CellTiter-Glo 72 h
smiles,measurement,setting,value
CN1[C@@H]2CC[C@H]1CC(OC(=O)C(CO)c1ccccc1)C2 (stereo partly specified),parasite load remaining,[1],41.5% (inactive) and 46.2% (inactive)
same,viability,[1],87.1% and 116%
same,mean signal,[2],274 (inactive)
same,fold change,[3]; [19],0.947 (inactive) and 0.887 (inactive) and 0.871 (inactive)
same,fold change,[3]; [20],2.84 and 0.579 and 1.47
same,cell count,[3]; [21],10500 and 7790 and 9390
same,cell count,[3]; [22],11100 and 8790 and 10800
same,z-score,[4]; [23],-0.283 (inactive) and 0.13 (inactive)
same,z-score,[4]; [24],0.502 and 0.307
same,log fold change Tl+ flux,[5],0.0269 (inactive)
same,log fold change Tl+ flux,[6],-0.0245 (inactive)
same,log fold change Tl+ flux,[7],0.00535 (inactive)
same,log fold change Tl+ flux,[8],0.0216 (inactive)
same,log fold change Tl+ flux,[9],0.00679 (inactive)
same,log fold change Tl+ flux,[10],-0.0152 (inactive)
same,log fold change Tl+ flux,[11],-0.00104 (inactive)
same,log fold change Tl+ flux,[12],0.0208 (inactive)
same,log fold change Tl+ flux,[13],-0.00928 (inactive)
same,log fold change Tl+ flux,[14],0.0472 (inactive)
O=c1ncc(F)c[nH]1,parasite load remaining,[1],102% (inactive)
same,viability,[1],68.9%
same,fluorescence ratio,[15],1.06 (inactive)
same,inhibition,[16],0.4% (inactive)
same,inhibition,[17],-3.95% (inactive)
same,fluorescence ratio,[18],1.05 (inactive)
same,mean signal,[2],283 (inactive)
same,fold change,[3]; [19],0.892 (inactive)
same,fold change,[3]; [20],1.42
same,cell count,[3]; [21],9920
same,cell count,[3]; [22],11100
same,log fold change Tl+ flux,[5],-0.0112 (inactive)
same,log fold change Tl+ flux,[6],0.016 (inactive)
same,log fold change Tl+ flux,[7],0.0227 (inactive)
same,log fold change Tl+ flux,[8],-0.00465 (inactive)
same,log fold change Tl+ flux,[9],0.0169 (inactive)
same,log fold change Tl+ flux,[10],-0.0477 (inactive)
same,log fold change Tl+ flux,[11],0.0224 (inactive)
same,log fold change Tl+ flux,[12],-0.0499 (inactive)
same,log fold change Tl+ flux,[13],0.00687 (inactive)
same,log fold change Tl+ flux,[14],-0.000391 (inactive)
CC1CNc2c(cccc2S(=O)(=O)N[C@@H](CCCN=C(N)N)C(=O)N2CC[C@@H](C)C[C@@H]2C(=O)O)C1 (stereo partly specified),parasite load remaining,[1],91.7% (inactive) and 25.6% (inactive)
same,viability,[1],75.9% and 68%
same,fluorescence ratio,[15],1.01 (inactive)
same,inhibition,[16],-2.77% (inactive)
same,inhibition,[17],-0.1% (inactive)
same,fluorescence ratio,[18],0.96 (inactive)
same,mean signal,[2],269 (inactive)
same,fold change,[3]; [19],0.891 (inactive)
same,fold change,[3]; [20],1.15
same,cell count,[3]; [21],10400
same,cell count,[3]; [22],11700
same,z-score,[4]; [23],-0.605 (inactive) and 0.47 (inactive)
same,z-score,[4]; [24],-0.277 and -0.497
same,log fold change Tl+ flux,[5],-0.00418 (inactive)
same,log fold change Tl+ flux,[6],0.00744 (inactive)
same,log fold change Tl+ flux,[7],0.0133 (inactive)
same,log fold change Tl+ flux,[8],0.00267 (inactive)
same,log fold change Tl+ flux,[9],-0.0355 (inactive)
same,log fold change Tl+ flux,[10],-0.0227 (inactive)
same,log fold change Tl+ flux,[11],-0.0183 (inactive)
same,log fold change Tl+ flux,[12],-0.0418 (inactive)
same,log fold change Tl+ flux,[13],-0.0138 (inactive)
same,log fold change Tl+ flux,[14],0.0382 (inactive)
CCCCC(=O)OC1(C(=O)CO)CCC2C3CCC4=CC(=O)CCC4(C)C3C(O)CC21C (stereo unspecified),parasite load remaining,[1],89.7% (inactive)
same,viability,[1],100%
same,fluorescence ratio,[15],1.04 (inactive)
same,inhibition,[16],-5.91% (inactive)
same,inhibition,[17],-5.05% (inactive)
same,fluorescence ratio,[18],1.01 (inactive)
same,mean signal,[2],256 (inactive)
same,fold change,[3]; [19],0.983 (inactive)
same,fold change,[3]; [20],2.66
same,cell count,[3]; [21],6880
same,cell count,[3]; [22],7000
same,log fold change Tl+ flux,[5],-0.858 (active)
same,log fold change Tl+ flux,[6],-0.315 (active)
same,log fold change Tl+ flux,[7],-0.396 (active)
same,log fold change Tl+ flux,[8],-0.379 (active)
same,log fold change Tl+ flux,[9],-0.495 (active)
same,log fold change Tl+ flux,[10],0.0146 (inactive)
same,log fold change Tl+ flux,[11],0.44 (active)
same,log fold change Tl+ flux,[12],0.266 (active)
same,log fold change Tl+ flux,[13],0.327 (active)
same,log fold change Tl+ flux,[14],-0.00582 (inactive)
CC(C)OC(=O)CCC/C=C\C[C@@H]1[C@@H](CC[C@@H](O)CCc2ccccc2)[C@H](O)C[C@@H]1O,parasite load remaining,[1],89.4% (inactive) and 43.5% (inactive)
same,viability,[1],60.9% and 104%
same,fluorescence ratio,[15],0.97 (inactive)
same,inhibition,[16],0.4% (inactive)
same,inhibition,[17],-5.49% (inactive)
same,fluorescence ratio,[18],0.95 (inactive)
same,mean signal,[2],205 (inactive)
same,fold change,[3]; [19],0.899 (inactive)
same,fold change,[3]; [20],1.07
same,cell count,[3]; [21],10000
same,cell count,[3]; [22],11100
same,z-score,[4]; [23],0.73 (inactive) and -0.464 (inactive)
same,z-score,[4]; [24],1.53 and -0.0343
same,log fold change Tl+ flux,[5],0.503 (active)
same,log fold change Tl+ flux,[6],0.284 (active)
same,log fold change Tl+ flux,[7],-0.0484 (inactive)
same,log fold change Tl+ flux,[8],0.158 (active)
same,log fold change Tl+ flux,[9],0.228 (active)
same,log fold change Tl+ flux,[10],-0.0794 (inactive)
same,log fold change Tl+ flux,[11],0.476 (active)
same,log fold change Tl+ flux,[12],0.262 (active)
same,log fold change Tl+ flux,[13],0.467 (active)
same,log fold change Tl+ flux,[14],0.084 (active)
CC(=O)C1(O)CCC2C3CC(C)C4=CC(=O)C=CC4(C)C3(F)C(O)CC21C (stereo unspecified),parasite load remaining,[1],94.8% (inactive)
same,viability,[1],93.8%
same,fluorescence ratio,[15],1.07 (inactive)
same,inhibition,[16],-0.45% (inactive)
same,inhibition,[17],-0.48% (inactive)
same,fluorescence ratio,[18],1 (inactive)
same,mean signal,[2],265 (inactive)
same,fold change,[3]; [19],0.925 (inactive)
same,fold change,[3]; [20],2.07
same,cell count,[3]; [21],7970
same,cell count,[3]; [22],8610
same,log fold change Tl+ flux,[5],-0.0303 (inactive)
same,log fold change Tl+ flux,[6],0.0429 (inactive)
same,log fold change Tl+ flux,[7],-0.0137 (inactive)
same,log fold change Tl+ flux,[8],-0.0225 (inactive)
same,log fold change Tl+ flux,[9],-0.014 (inactive)
same,log fold change Tl+ flux,[10],-0.0154 (inactive)
same,log fold change Tl+ flux,[11],0.00875 (inactive)
same,log fold change Tl+ flux,[12],-0.0161 (inactive)
same,log fold change Tl+ flux,[13],0.055 (inactive)
same,log fold change Tl+ flux,[14],0.00372 (inactive)
CC(C)(C)NC(=O)[C@@H]1C[C@@H]2CCCC[C@@H]2CN1C[C@@H](O)[C@H](Cc1ccccc1)NC(=O)[C@H](CC(N)=O)NC(=O)c1ccc2ccccc2n1,parasite load remaining,[1],82.5% (inactive) and 52% (inactive)
same,viability,[1],75.6% and 103%
same,fluorescence ratio,[15],1.02 (inactive)
same,inhibition,[16],2.77% (inactive)
same,inhibition,[17],12.2% (inactive)
same,fluorescence ratio,[18],1.01 (inactive)
same,mean signal,[2],234 (inactive)
same,fold change,[3]; [19],0.908 (inactive)
same,fold change,[3]; [20],0.962
same,cell count,[3]; [21],8420
same,cell count,[3]; [22],9260
same,z-score,[4]; [23],-0.0678 (inactive)
same,z-score,[4]; [24],-1.19
same,log fold change Tl+ flux,[5],-0.12 (active)
same,log fold change Tl+ flux,[6],-0.0774 (inactive)
same,log fold change Tl+ flux,[7],-0.2 (active)
same,log fold change Tl+ flux,[8],-0.072 (inactive)
same,log fold change Tl+ flux,[9],-0.0094 (inactive)
same,log fold change Tl+ flux,[10],-0.273 (active)
same,log fold change Tl+ flux,[11],0.138 (active)
same,log fold change Tl+ flux,[12],-0.11 (active)
same,log fold change Tl+ flux,[13],0.0316 (inactive)
same,log fold change Tl+ flux,[14],-0.0147 (inactive)
